Results from the supplement of paper PMC8975748.
Structures can show the parent of a compound that is named as a salt. ± gives the standard deviation of the averaged measurements.

How the values were obtained:
[1] = system: Saccharomyces cerevisiae BY4741 SeMeCo community; experiment: mean cell size (pixel area) (pixels); higher = larger cells; details: 10 µM; 24 h; SM minimal medium
Outline: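 A four-plasmid fluorescent Saccharomyces cerevisiae BY4741 community was tested; each plasmid complements one auxotrophy and carries a fluorescent marker. An overnight preculture at OD600 = 1.0 was diluted to OD600 = 0.3, and 70 µl was added to 384-well plates acoustically predosed with drug (final 10 µM) in SM medium for 24 h. Cells were fixed with paraformaldehyde and imaged by automated confocal microscopy, with analysis in Harmony. Mean cell pixel area per well is averaged over 3 replicates. Same SeMeCo high-content imaging drug screen: Selleck FDA-approved drugs at 10 µM, 24 h in SM medium, 384-well plates, 3 replicates.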

[2] = system: Saccharomyces cerevisiae BY4741 SeMeCo community; experiment: z-score of prototroph abundance vs DMSO median; higher = larger share of this subpopulation than in DMSO controls; details: 10 µM; 24 h; SM minimal medium; subpopulation (auxotrophy): Prototroph
Outline: (§1)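 Cells of a Saccharomyces cerevisiae BY4741 community, carrying four plasmids that each restored one auxotrophy and encoded a distinct fluorescent protein, were pre-grown overnight to OD600 1.0 and diluted to 0.3. A 70 µl volume was added to 384-well plates acoustically predosed with library drugs (10 µM final) and grown 24 h in minimal SM medium. After paraformaldehyde fixation, automated confocal microscopy was used, with single-auxotroph fluorescent strains for thresholds and autofluorescence correction. The abundance of each subpopulation was scored as a z-score against the vehicle-well median.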

[3] = system: Saccharomyces cerevisiae BY4741 SeMeCo community; experiment: z-score of subpopulation abundance vs DMSO median, subpopulation auxotrophic for M; higher = larger share of this subpopulation than in DMSO controls; details: 10 µM; 24 h; SM minimal medium; subpopulation (auxotrophy): M
Outline: as §1

[4] = system: Saccharomyces cerevisiae BY4741 SeMeCo community; experiment: z-score of subpopulation abundance vs DMSO median, subpopulation auxotrophic for L; higher = larger share of this subpopulation than in DMSO controls; details: 10 µM; 24 h; SM minimal medium; subpopulation (auxotrophy): L
Outline: as §1

[5] = system: Saccharomyces cerevisiae BY4741 SeMeCo community; experiment: z-score of subpopulation abundance vs DMSO median, subpopulation auxotrophic for U; higher = larger share of this subpopulation than in DMSO controls; details: 10 µM; 24 h; SM minimal medium; subpopulation (auxotrophy): U
Outline: as §1

[6] = system: Saccharomyces cerevisiae BY4741 SeMeCo community; experiment: z-score of subpopulation abundance vs DMSO median, subpopulation auxotrophic for LU; higher = larger share of this subpopulation than in DMSO controls; details: 10 µM; 24 h; SM minimal medium; subpopulation (auxotrophy): LU
Outline: as §1

[7] = system: Saccharomyces cerevisiae BY4741 SeMeCo community; experiment: z-score of subpopulation abundance vs DMSO median, subpopulation auxotrophic for LM; higher = larger share of this subpopulation than in DMSO controls; details: 10 µM; 24 h; SM minimal medium; subpopulation (auxotrophy): LM
Outline: as §1

[8] = system: Saccharomyces cerevisiae BY4741 SeMeCo community; experiment: z-score of subpopulation abundance vs DMSO median, subpopulation auxotrophic for HM; higher = larger share of this subpopulation than in DMSO controls; details: 10 µM; 24 h; SM minimal medium; subpopulation (auxotrophy): HM
Outline: as §1

[9] = system: Saccharomyces cerevisiae BY4741 SeMeCo community; experiment: z-score of subpopulation abundance vs DMSO median, subpopulation auxotrophic for HU; higher = larger share of this subpopulation than in DMSO controls; details: 10 µM; 24 h; SM minimal medium; subpopulation (auxotrophy): HU
Outline: as §1

[10] = system: Saccharomyces cerevisiae BY4741 SeMeCo community; experiment: z-score of subpopulation abundance vs DMSO median, subpopulation auxotrophic for UM; higher = larger share of this subpopulation than in DMSO controls; details: 10 µM; 24 h; SM minimal medium; subpopulation (auxotrophy): UM
Outline: as §1

[11] = system: Saccharomyces cerevisiae BY4741 SeMeCo community; experiment: z-score of subpopulation abundance vs DMSO median, subpopulation auxotrophic for HL; higher = larger share of this subpopulation than in DMSO controls; details: 10 µM; 24 h; SM minimal medium; subpopulation (auxotrophy): HL
Outline: as §1

[12] = system: Saccharomyces cerevisiae BY4741 SeMeCo community; experiment: z-score of subpopulation abundance vs DMSO median, subpopulation auxotrophic for HLU; higher = larger share of this subpopulation than in DMSO controls; details: 10 µM; 24 h; SM minimal medium; subpopulation (auxotrophy): HLU
Outline: as §1

[13] = system: Saccharomyces cerevisiae BY4741 SeMeCo community; experiment: z-score of subpopulation abundance vs DMSO median, subpopulation auxotrophic for HLM; higher = larger share of this subpopulation than in DMSO controls; details: 10 µM; 24 h; SM minimal medium; subpopulation (auxotrophy): HLM
Outline: as §1

[14] = system: Saccharomyces cerevisiae BY4741 SeMeCo community; experiment: z-score of subpopulation abundance vs DMSO median, subpopulation auxotrophic for HUM; higher = larger share of this subpopulation than in DMSO controls; details: 10 µM; 24 h; SM minimal medium; subpopulation (auxotrophy): HUM
Outline: as §1

[15] = system: Saccharomyces cerevisiae BY4741 SeMeCo community; experiment: z-score of subpopulation abundance vs DMSO median, subpopulation auxotrophic for LUM; higher = larger share of this subpopulation than in DMSO controls; details: 10 µM; 24 h; SM minimal medium; subpopulation (auxotrophy): LUM
Outline: as §1

[16] = system: Saccharomyces cerevisiae BY4741 SeMeCo community; experiment: z-score of subpopulation abundance vs DMSO median, subpopulation auxotrophic for H; higher = larger share of this subpopulation than in DMSO controls; details: 10 µM; 24 h; SM minimal medium; subpopulation (auxotrophy): H
Outline: as §1

[17] = system: Saccharomyces cerevisiae BY4741 SeMeCo community; experiment: z-score of subpopulation abundance vs DMSO median, subpopulation auxotrophic for HLUM; higher = larger share of this subpopulation than in DMSO controls; details: 10 µM; 24 h; SM minimal medium; subpopulation (auxotrophy): HLUM
Outline: as §1

Compound	mean cell size [1]	z-score of prototroph abundance [2]	z-score of subpopulation abundance [3]	z-score of subpopulation abundance [4]	z-score of subpopulation abundance [5]	z-score of subpopulation abundance [6]	z-score of subpopulation abundance [7]	z-score of subpopulation abundance [8]	z-score of subpopulation abundance [9]	z-score of subpopulation abundance [10]	z-score of subpopulation abundance [11]	z-score of subpopulation abundance [12]	z-score of subpopulation abundance [13]	z-score of subpopulation abundance [14]	z-score of subpopulation abundance [15]	z-score of subpopulation abundance [16]	z-score of subpopulation abundance [17]
CC1(C)S[C@@H]2[C@H](NC(=O)[C@H](NC(=O)N3CCNC3=O)c3ccccc3)C(=O)N2[C@H]1C(=O)O [Azlocillin sodium salt]	12.4 ± 0.27	0.68	-0.54	1.83	-1.51	-0.34	1.34	-0.15	-1.18	-1.29	0.33	-0.4	-0.3	-1.31	0.86		
Cc1cc(CC(C)CC(C)(C)C)n(O)c(=O)c1 (centres undefined) [Piroctone Olamine]	12 ± 0.34	-16.9	0.45	1.41		2.47	6.65	24		6.25	14.6	20.3	39.5	30.2	16	3.62	16.6
N=C(N)NC(=O)c1nc(Cl)c(N)nc1N [Amiloride HCl]	12.59 ± 0.11	-0.41	1.46	1.94	-1.58	-0.38	3.94	1.25			1.51	-0.5	3.24	-1.69	0.19		0.53
CCN1CC(CCN2CCOCC2)C(c2ccccc2)(c2ccccc2)C1=O (centres undefined) [Doxapram HCl]	12.5 ± 0.14	0.14	0	-1.14	0.42	-1.17	-0.29	-0.61		0.7	-1.3	-0.53	-1.09	0.9	-0.43		-0.71
CCC[C@@H]1C[C@@H](C(=O)N[C@@H]([C@H]2O[C@H](SC)[C@H](O)[C@@H](O)[C@H]2O)[C@@H](C)O)N(C)C1 [Lincomycin HCl]	12.4 ± 0.14	0.69	0.32	-0.98	-0.24	-0.63	-0.14	-0.17	-0.73	0.19		-0.34	-0.77	0.3	-0.87		
CC1(C)S[C@@H]2[C@H](NC(=O)Cc3ccccc3)C(=O)N2[C@H]1C(=O)O.CCN(CC)CCOC(=O)c1ccc(N)cc1 [Penicillin G Procaine]	12.2 ± 0.22	-1.56	0.35	0.99	-0.07	0.41	1	0.69	0.54	0.64	2.5	0.81	0.43	0.86	1.6	1.75	
Cc1cc(NS(=O)(=O)c2ccc(N)cc2)no1 [Sulfamethoxazole]	12.4 ± 0.24		0.51	0.5		0.02	0.08	0.18	-0.16	0.65	0.5	1.04	-0.58	-0.13	-0.02	-0.46	-0.41
